This passage reports outcome and AC50 results from PubChem BioAssay (EPA / NIEHS).

Several values for one entry are separate records, joined by “and”; a condition that tells them apart may be missing. Equal values may be shown once. Records with an inconclusive call do not appear. Activity calls are given as the source filed them. How the source made its calls, unless noted: active means hit-call score of the fitted dose curve at least 0.9, where 1 is the maximum; inconclusive means response in the unintended direction; inactive means score below 0.9.

Experiment [1] in a line: TOX21_p53_BLA_p2_viability: Viability Assessment in the Tox21 HCT-116 p53 Agonism Beta-lactamase Assay, Phase 2 (AID 2283591).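 Further: actives lower the ATP signal meaning cytotoxicity.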 The method in brief:
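Cytotoxicity readout: CellTiter-Glo ATP luminescence, 30 min at room temperature, after the beta-lactamase read. Cells were HCT116 exposed 16 h at 37C to compounds pin-transferred at 217-fold dilution from DMSO stocks.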

Experiment [2] addresses Cellular tumor antigen p53 (Homo sapiens) (UniProt P04637). Nature of the experiment: TOX21_p53_BLA_p2_ratio: Tox21 HCT-116 p53 Agonism Beta-lactamase Assay, Ratio, Phase 2 (AID 2283592). The method in brief: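 First, HCT116 reporter cells settle for 5 h at 37C. Next, DMSO compound solutions are pinned in (217-fold dilution) and left 16 h. Finally, CCF4-AM substrate is loaded 2 h at room temperature and the 460/530 nm ratio read.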

The nature of experiment [3]: TOX21_p53_BLA_p3_viability: Viability Assessment in the Tox21 HCT-116 p53 Agonism Beta-lactamase Assay, Phase 3 (AID 2283593).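 Further: cells exposed to compound for 16 h before reading.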 The method in brief: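 Cellular ATP was quantified by CellTiter-Glo luminescence, read after 30 min at room temperature. Beforehand, HCT116 cells (4000/well) received compound 5 h post-seeding, 217-fold diluted from DMSO, then incubated 16 h at 37C.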

Experiment [4] addresses Cellular tumor antigen p53 (Homo sapiens) (UniProt P04637). Briefly: TOX21_p53_BLA_p3_ratio: Tox21 HCT-116 p53 Agonism Beta-lactamase Assay, Ratio, Phase 3 (AID 2283596). The method in brief:
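Cells were seeded at 4000/well, rested 5 h at 37C, then dosed with DMSO compound solutions (217-fold dilution) for 16 h. CCF4-AM substrate was loaded for 2 h at room temperature, and the 460/530 nm emission ratio was fitted for gain of signal versus DMSO.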

Experiment [5] in a line: TOX21_p53_BLA_p4_viability: Viability Assessment in the Tox21 HCT-116 p53 Agonism Beta-lactamase Assay, Phase 4 (AID 2283597).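 Further: hits lower the luminescence signal meaning cytotoxicity.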 In outline: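 4000 HCT116 cells per well; 5 h attachment; compounds from DMSO, 217-fold dilution; 16 h at 37C. Then CCF4-AM, 2 h RT, followed by CellTiter-Glo, 30 min RT, luminescence. Decrease = cytotoxicity.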
Experiment [6] has as its target Cellular tumor antigen p53 (Homo sapiens) (UniProt P04637). Briefly: TOX21_p53_BLA_p5_ratio: Tox21 HCT-116 p53 Agonism Beta-lactamase Assay, Ratio, Phase 5 (AID 2283599). In outline: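 Beta-lactamase reporter ratio (blue 460 nm over green 530 nm, 405 nm excitation) after 2 h CCF4-AM loading, in HCT-116 cells exposed 16 h at 37 C to compounds pinned at 217-fold dilution. Increases relative to DMSO baseline scored.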

A short description of experiment [7]: TOX21_p53_BLA_p5_viability: Viability Assessment in the Tox21 HCT-116 p53 Agonism Beta-lactamase Assay, Phase 5 (AID 2283600). The method in brief:
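Decreased CellTiter-Glo luminescence denotes lost viability. Exposure: 16 h at 37C, 5% CO2, with compounds from DMSO stocks diluted 217-fold in wells of 4000 cells.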

Experiment [8] addresses Cellular tumor antigen p53 (Homo sapiens) (UniProt P04637). Nature of the experiment: TOX21_p53_BLA_p4_ratio: Tox21 HCT-116 p53 Agonism Beta-lactamase Assay, Ratio, Phase 4 (AID 2283601). The method in brief:
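Signal is the blue/green (460nm/530nm) ratio of cleaved versus uncleaved CCF4-AM substrate, read after 2 h substrate loading. Cells were HCT116 carrying the p53-responsive beta-lactamase reporter, dosed 16 h at 37C, 5% CO2; CellTiter-Glo measured in parallel.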

Experiment [9] deals with THRB (gene 7068) (UniProt P10828). Briefly: TOX21_TRB_BLA_Antagonist_Followup_ratio: Tox21 Thyroid Hormone Receptor beta Antagonism Beta-lactamase (BLA) Follow-Up Assay, Ratio (AID 2283958). In outline: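 Cells were plated and allowed to attach for 5 h, then dosed with compounds in DMSO at 11 concentrations for 18 h at 37C. Beta-lactamase reporter activity was measured via CCF4-AM FRET as the 460:530 nm ratio.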

Experiment [10] is described as follows: TOX21_TRB_BLA_Antagonist_Followup_viability: Viability Assessment in the Tox21 Thyroid Hormone Receptor beta Antagonism Beta-lactamase (BLA) Follow-Up Assay (AID 2283961). The method in brief:
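HEK293T cells with GAL4-human TRβ LBD and UAS-bla reporter, 3,000 cells/well in 2% charcoal-stripped FBS medium; 11-point concentrations in triplicate, 18 h at 37C. Viability from ATP by CellTiter-Glo luminescence, 30 min RT, same plates.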

Experiment [11] concerns the target THRB (gene 7068) (UniProt P10828). Nature of the experiment: TOX21_TRB_COA_Antagonist_Followup_ratio: Tox21 Thyroid Hormone Receptor beta Antagonism through Coactivator Recruitment Follow-Up Assay, Ratio (AID 2283967). The method in brief: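 Coactivator recruitment to the GST-tagged TRb ligand-binding domain (5.0 nM) was read as the 520/495 nm TR-FRET ratio, using 200 nM fluorescein SRC-2 peptide and 2 nM terbium anti-GST. Scaled between DMSO and T3 wells; loss of signal fitted.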

Experiment [12] is described as follows: TOX21_TR_RXR_BLA_Antagonist_Followup_viability: Viability Assessment in the Tox21 Thyroid Hormone Receptor beta Retinoid X Receptor alpha (RXRa) Antagonism Beta-lactamase (BLA) Follow-Up Assay (AID 2283979). The method in brief: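 Follow-up compounds (11 concentrations, triplicate) were incubated 16 h at 37C/5% CO2 with HEK293T RXRa-bla cells seeded at 2,500/well in charcoal-stripped-serum medium. ATP content by CellTiter-Glo luminescence gave viability; curves fitted in both directions against DMSO.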

A short description of experiment [13]: CCTE_Harrill_HTTr_Viability_MCF7: CCTE's 6-hour Cell Viability Assessment for the High-Throughput Transcriptomics (HTTr) Platform, in MCF-7 cells cultured in DMEM + 10% fetal bovine serum, Harrill Lab (AID 2284010; active means hit-call score of the fitted dose curve at least 0.9, where 1 is the maximum; inactive means score below 0.9). The method in brief:
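Read-out is propidium iodide gain of signal by high-content imaging, reflecting membrane integrity loss. Measurements are taken 6 h after dosing, eight concentrations per chemical, with DMSO serving as baseline for bidirectional curve fitting.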

Experiment [14] can be described thus: CCTE_Harrill_HTTr_Apoptosis_MCF7: CCTE's 6-hour Apoptosis Assessment for the High-Throughput Transcriptomics (HTTr) Platform, in MCF-7 cells cultured in DMEM + 10% fetal bovine serum, Harrill Lab (AID 2284011; active means hit-call score of the fitted dose curve at least 0.9, where 1 is the maximum; inactive means score below 0.9). In outline: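 MCF-7 cells in DMEM + 10% FBS exposed 6 h to chemicals over an eight-point dilution series. Caspase-3/7 activation imaged by high-content CellEvent Green staining; fitted bidirectionally versus DMSO.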

In experiment [15] the target is Thyroid hormone receptor alpha (Rattus norvegicus) + Thyroid hormone receptor beta (Rattus norvegicus) (UniProt P18113+P63059). Nature of the experiment: TOX21_TR_LUC_GH3_Antagonist_Followup: Tox21 GH3 Thyroid Hormone Receptor Antagonism Luciferase Follow-Up Assay (AID 2283942). In outline:
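Loss of T3-driven (1.0 nM final) reporter activity in GH3 cells was read by ONE-Glo luminescence after 24 h incubation at 37C; 15-point compound series spanned 92 uM to 5nM final, 1,500 cells/well.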

Chain of THRB (gene 7068) (P10828 whole entry, looked up, the tested form may be a part): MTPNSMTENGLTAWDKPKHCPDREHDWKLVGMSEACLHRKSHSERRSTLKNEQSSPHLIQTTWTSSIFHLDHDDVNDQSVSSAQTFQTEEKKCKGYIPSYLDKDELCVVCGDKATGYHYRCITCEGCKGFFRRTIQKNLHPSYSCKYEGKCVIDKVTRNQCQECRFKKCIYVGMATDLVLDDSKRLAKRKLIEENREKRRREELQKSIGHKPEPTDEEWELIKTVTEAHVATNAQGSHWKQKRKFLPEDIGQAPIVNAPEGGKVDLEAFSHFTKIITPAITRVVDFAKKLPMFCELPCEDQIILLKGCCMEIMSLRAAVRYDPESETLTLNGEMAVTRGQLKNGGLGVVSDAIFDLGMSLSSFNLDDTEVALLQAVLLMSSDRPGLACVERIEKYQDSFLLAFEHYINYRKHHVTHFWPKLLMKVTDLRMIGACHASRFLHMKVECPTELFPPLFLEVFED
Chain of Cellular tumor antigen p53 (Homo sapiens) (P04637 whole entry, looked up): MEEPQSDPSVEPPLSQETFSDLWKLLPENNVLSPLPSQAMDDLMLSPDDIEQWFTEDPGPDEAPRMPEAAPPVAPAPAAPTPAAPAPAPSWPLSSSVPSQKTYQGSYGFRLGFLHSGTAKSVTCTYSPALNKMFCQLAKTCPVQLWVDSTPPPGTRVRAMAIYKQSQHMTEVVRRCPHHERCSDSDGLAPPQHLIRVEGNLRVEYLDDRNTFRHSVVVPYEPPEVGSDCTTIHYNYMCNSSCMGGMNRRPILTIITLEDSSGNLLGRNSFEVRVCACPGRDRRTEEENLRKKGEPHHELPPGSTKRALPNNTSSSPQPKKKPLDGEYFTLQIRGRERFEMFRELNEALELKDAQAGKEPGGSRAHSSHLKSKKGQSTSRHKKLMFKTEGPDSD

Regarding `CCCC(=O)O[C@]1(C(=O)CCl)[C@@H](C)C[C@H]2[C@@H]3CCC4=CC(=O)C=C[C@]4(C)[C@@]3(F)C(=O)C[C@@]21C`, the outcome in experiment [1], in experiment [2], in experiment [3], in [4], in experiment [5] and in experiment [6] was inactive. Moreover, the result in experiment [7], in experiment [8], in experiment [9], in experiment [10], in experiment [11] and in experiment [12] was inactive.
Regarding `Cc1c(C(=O)NCCO)[n+](=O)c2ccccc2n1[O-]`, the compound was called inactive in experiment [1], in [2], in [3], in [4], in experiment [5] and in experiment [6]. The outcome in experiment [8] was inactive.
Take `CCCC1C(CC)=CC(CC)=CN1c1ccccc1` (centres undefined): the compound was classed as inactive in experiment [1], in [2], in [3], in experiment [4], in experiment [5] and in [6]. Also, the outcome in experiment [8] was inactive.
With `O=C(O)CN(CCN(CC(=O)O)CC(=O)O)CC(=O)O`, the result in experiment [1], in experiment [2], in experiment [3], in experiment [4], in [5] and in experiment [6] was inactive. In addition, the compound was classed as inactive in experiment [7], in experiment [8], in [13] and in [14].
With `COc1ccc(Cl)cc1C(=O)NCCc1ccc(S(=O)(=O)NC(=O)NC2CCCCC2)cc1`, the compound was classed as inactive in [1], in experiment [2], in [3], in experiment [4], in [5] and in experiment [6]. Further, the compound was classed as inactive in experiment [7], in experiment [8], in experiment [13] and in experiment [14].
As usually defined, the AC50 is the concentration at which the activity in the assay is half-maximal. As to `CCCCC(=O)O[C@]1(C(=O)CO)[C@@H](C)C[C@H]2[C@@H]3CCC4=CC(=O)C=C[C@]4(C)[C@@]3(F)[C@@H](O)C[C@@]21C`, the call in experiment [1], in experiment [2], in [3], in experiment [4], in experiment [6] and in experiment [7] was inactive. The outcome in experiment [8], in [13] and in experiment [14] was inactive. Also, in experiment [5], the AC50 was 38700 nM (active).
As to `C#CCC(Cc1cnc2nc(N)nc(N)c2n1)c1ccc(C(=O)N[C@@H](CCC(=O)O)C(=O)O)cc1` (some centres undefined), the AC50 was 245 nM (active) in [1]; 430 nM (active) in [2]; 301 nM (active) in experiment [3]; 661 nM (active) in experiment [4]; 385 nM (active) in experiment [5]; 1.13 µM (active) in experiment [6]. Moreover, the concentration at half-maximal activity (AC50) in experiment [7] is 538 nM (active); in experiment [8], 575 nM (active); in [10] it was 440 nM (active); in experiment [12], 542 nM (active). For the same compound, the outcome in experiment [15], in experiment [9] and in experiment [11] was inactive.
As to `CCC(Oc1ccccc1)C(=O)N[C@@H]1C(=O)N2[C@@H]1SC(C)(C)[C@@H]2C(=O)O` (some centres undefined), the compound was called inactive in experiment [1], in experiment [2], in experiment [3], in experiment [4], in [5] and in [6]. Also, the result in experiment [8] was inactive.
Consider `Cc1c(O)cccc1C(=O)N[C@@H](CSc1ccccc1)[C@H](O)CN1C[C@H]2CCCC[C@H]2C[C@H]1C(=O)NC(C)(C)C`, for which the AC50 was 36.3 µM (active) and 18.7 µM (active) in experiment [1]; 44.9 µM (active) and 20.2 µM (active) in experiment [2]; 21.6 µM (active) and 21.1 µM (active) in experiment [3]; 43.8 µM (active) and 38.2 µM (active) in [4]; 27900 nM (active) in [5]; 66.8 µM (active) and 35.3 µM (active) in [6]. Further, the half-maximal activity concentration (AC50) in [7] is 33.1 µM (active) and 19.5 µM (active); in [8], 46.8 µM (active) and 23.1 µM (active).
